Reference: PubChem BioAssay AID1159580 (chemical genetic matrix, 2015)
Where “and” joins values, the source holds several entries; their conditions need not be identical. Equal entries are not always repeated. Screen size: about 5,500 compounds; about 2,000 (36%) were called active. Inconclusive results (about 18%) are left out. Rule as the data show it: active = normalized growth mostly below about 0.91 (no sharp cut-off); inconclusive = no clear call, values can overlap the other calls; inactive = mostly above about 0.92. The list shows a part of the results.

Experiment: chemical genetic growth profiling, strain panel (AID 1159580);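 also: tested at 20 µM; growth read once vehicle control cultures reached saturation at 30 °C; 1 = growth at the plate median or of vehicle wells; lower values mean less growth of the strain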
Conditions: S. cerevisiae deletion strains, growth OD

Measured: normalized growth

COc1cc(O)c(C(C)=O)c(OC)c1
active: locus YDR195W, strain ref2 1.16 [resistant] | locus YER155C, strain BEM2 (second series), active compounds read low 0.8
inactive: locus YAL013W, strain DEP1, active compounds read low 1.02 | locus YAL021C, strain ccr4, active compounds read low 1.01 | locus YAL026C, strain drs2, active compounds read low 0.968 | locus YAL030W, strain snc1, active compounds read low 1 | locus YBL061C, strain skt5, active compounds read low 0.992 | locus YBR009C, strain hhf1, active compounds read low 0.957 | locus YBR021W, strain FUR4, active compounds read low 1.02 | locus YBR023C, strain chs3, active compounds read low 0.995 | locus YBR171W, strain sec66, active compounds read low 0.993 | locus YBR229C, strain ROT2, active compounds read low 1.01 | locus YBR231C, strain swc5, active compounds read low 0.994 | locus YBR279W, strain paf1, active compounds read low 1 | locus YCL011C, strain gbp2, active compounds read low 0.99 | locus YCL016C, strain dcc1, active compounds read low 1.01 | locus YCL029C, strain bik1, active compounds read low 1.01 | locus YCL061C, strain MRC1, active compounds read low 0.965 | locus YCL069W, strain vba3, active compounds read low 1 | locus YCR088W, strain abp1, active compounds read low 0.993 | locus YDL005C, strain med2, active compounds read low 1.03 | locus YDL035C, strain GPR1, active compounds read low 1.04 | locus YDL040C, strain nat1, active compounds read low 0.999 | locus YDL074C, strain BRE1, active compounds read low 1.04 | locus YDL101C, strain DUN1, active compounds read low 1.01 | locus YDL134C, strain PPH21, active compounds read low 0.999 | locus YDL185W, strain tfp1, active compounds read low 0.992 | locus YDL192W, strain arf1, active compounds read low 1.01 | locus YDR001C, strain nth1, active compounds read low 0.996 | locus YDR069C, strain doa4, active compounds read low 1.03 | locus YDR101C, strain arx1, active compounds read low 1 | locus YDR137W, strain rgp1, active compounds read low 1.03 | locus YDR150W, strain NUM1, active compounds read low 0.982 | locus YDR159W, strain sac3, active compounds read low 0.936 | locus YDR162C, strain NBP2, active compounds read low 1.05 | locus YDR297W, strain sur2, active compounds read low 1.01 | locus YDR318W, strain mcm21, active compounds read low 1 | locus YDR334W, strain swr1, active compounds read low 1 | locus YDR335W, strain msn5, active compounds read low 1.01 | locus YDR388W, active compounds read low 1 | locus YDR392W, strain spt3, active compounds read low 0.842 | locus YDR502C, strain sam2, active compounds read low 0.983 | locus YEL003W, strain gim4, active compounds read low 0.984 | locus YEL037C, strain rad23, active compounds read low 0.998 | locus YEL061C, strain CIN8 (second series), active compounds read low 1 | locus YEL061C, strain CIN8, active compounds read low 1.01 | locus YER015W, strain faa2, active compounds read low 1.01 | locus YER016W, strain bim1, active compounds read low 1 | locus YER110C, active compounds read low 0.982 | locus YER111C, strain swi4, active compounds read low 1 | locus YER155C, strain BEM2, active compounds read low 1.01 | locus YER167W, strain BCK2, active compounds read low 1.01 | locus YFR010W, strain ubp6, active compounds read low 0.999 | locus YGL078C, strain dbp3, active compounds read low 0.991 | locus YGL086W, strain mad1, active compounds read low 0.988 | locus YGL167C, strain pmr1, active compounds read low 1.01 | locus YGL173C, strain kem1, active compounds read low 0.988 | locus YGL227W, strain vid30, active compounds read low 0.997 | locus YGL240W, strain doc1, active compounds read low 0.916 | locus YGL248W, strain PDE1, active compounds read low 0.996 | locus YGL253W, strain hxk2, active compounds read low 0.984 | locus YGR078C, strain PAC10, active compounds read low 0.989 | locus YGR135W, strain pre9, active compounds read low 0.957 | locus YGR252W, strain gcn5, active compounds read low 0.921 | locus YHR013C, strain ard1, active compounds read low 1.01 | locus YHR027C, strain rpn1, active compounds read low 1.01 | locus YHR030C, strain SLT2, active compounds read low 1.01 and 0.966 | locus YHR079C, strain IRE1 (second series), active compounds read low 1 | locus YHR079C, strain IRE1, active compounds read low 0.965 | locus YHR094C, strain hxt1, active compounds read low 0.993 | locus YHR129C, strain ARP1, active compounds read low 1.02 | locus YHR142W, strain chs7, active compounds read low 0.929 | locus YHR200W, strain rpn10, active compounds read low 0.98 | locus YIL066C, strain RNR3, active compounds read low 1.02 | locus YIL073C, strain SPO22, active compounds read low 0.967 | locus YIL125W, strain kgd1, active compounds read low 1 | locus YIR030C, strain dcg1, active compounds read low 0.997 | locus YJL092W, strain hpr5, active compounds read low 0.992 | locus YJL095W, strain BCK1 (second series), active compounds read low 0.996 | locus YJL095W, strain BCK1, active compounds read low 1.02 and 0.967 | locus YJL115W, strain asf1, active compounds read low 1.01 | locus YJL129C, strain trk1, active compounds read low 0.995 | locus YJL134W, strain LCB3, active compounds read low 1 | locus YJL154C, strain vps35, active compounds read low 1.01 | locus YJL164C, strain tpk1, active compounds read low 0.976 | locus YJL166W, strain qcr8, active compounds read low 0.978 | locus YJL168C, strain set2, active compounds read low 0.993 | locus YJL187C, strain SWE1 (second series), active compounds read low 1.01 | locus YJL187C, strain SWE1, active compounds read low 1 | locus YJR066W, strain TOR1, active compounds read low 0.89 | locus YKL009W, strain mrt4, active compounds read low 1.02 | locus YKL068W, active compounds read low 0.99 | locus YKL085W, strain MDH1 (second series), active compounds read low 1.01 | locus YKL085W, strain MDH1, active compounds read low 1.01 | locus YKL160W, strain elf1, active compounds read low 0.986 | locus YKL190W, strain CNB1, active compounds read low 1.01 | locus YKR001C, strain vps1, active compounds read low 0.998 | locus YKR026C, strain gcn3, active compounds read low 0.994 | locus YKR091W, strain srl3, active compounds read low 0.998 | locus YLL001W, strain dnm1, active compounds read low 0.992 | locus YLL026W, active compounds read low 0.992 | locus YLL041C, strain sdh2, active compounds read low 0.998 | locus YLR027C, strain aat2, active compounds read low 0.987 | locus YLR039C, strain RIC1, active compounds read low 1.1 | locus YLR058C, strain SHM2, active compounds read low 1.02 | locus YLR102C, strain apc9, active compounds read low 0.992 | locus YLR113W, strain HOG1, active compounds read low 0.955 | locus YLR221C, strain rsa3, active compounds read low 0.971 | locus YLR258W, strain gsy2, active compounds read low 0.982 | locus YLR262C, strain YPT6 (second series), active compounds read low 1.01 | locus YLR262C, strain YPT6, active compounds read low 1.15 | locus YLR268W, strain sec22, active compounds read low 1.01 | locus YLR320W, strain mms22, active compounds read low 0.972 | locus YLR330W, strain CHS5, active compounds read low 1.01 | locus YLR342W, strain FKS1, active compounds read low 1.01 | locus YLR357W, strain rsc2, active compounds read low 1.01 | locus YLR370C, strain arc18, active compounds read low 1 | locus YLR371W, strain rom2, active compounds read low 0.975 | locus YLR384C, strain iki3, active compounds read low 1.01 | locus YLR418C, strain cdc73, active compounds read low 0.998 | locus YML016C, strain PPZ1, active compounds read low 1 | locus YML032C, strain rad52, active compounds read low 1.01 | locus YML120C, strain ndi1, active compounds read low 0.99 | locus YML124C, strain tub3, active compounds read low 0.988 | locus YMR058W, strain fet3, active compounds read low 0.972 | locus YMR078C, strain ctf18, active compounds read low 0.98 | locus YMR125W, strain sto1, active compounds read low 1.06 | locus YMR129W, active compounds read low 1.01 | locus YMR205C, strain PFK2, active compounds read low 1 | locus YMR223W, strain ubp8, active compounds read low 0.989 | locus YMR231W, strain pep5, active compounds read low 1.02 | locus YMR307W, strain GAS1, active compounds read low 1.02 | locus YNL067W, strain RPL9B, active compounds read low 1 | locus YNL071W, strain lat1, active compounds read low 0.985 | locus YNL128W, strain TEP1, active compounds read low 1.03 | locus YNL153C, strain GIM3, active compounds read low 1.02 | locus YNL183C, strain NPR1, active compounds read low 0.918 | locus YNL209W, strain ssb2, active compounds read low 1 | locus YNL233W, strain BNI4, active compounds read low 1.03 | locus YNL248C, strain rpa49, active compounds read low 0.969 | locus YNL250W, strain rad50, active compounds read low 0.99 | locus YNL271C, strain bni1, active compounds read low 0.985 | locus YNL298W, strain CLA4, active compounds read low 1 | locus YNL307C, strain MCK1, active compounds read low 0.978 | locus YNL322C, strain KRE1 (second series), active compounds read low 1.01 | locus YNR049C, strain mso1, active compounds read low 1.01 | locus YNR052C, strain pop2, active compounds read low 0.988 | locus YOL006C, strain TOP1, active compounds read low 1.06 | locus YOL012C, strain htz1 0.925 | locus YOL147C, strain pex11, active compounds read low 1 | locus YOR001W, strain rrp6, active compounds read low 0.959 | locus YOR061W, strain CKA2, active compounds read low 1.03 | locus YOR069W, strain VPS5, active compounds read low 1 | locus YOR070C, strain gyp1, active compounds read low 0.998 | locus YOR080W, strain dia2, active compounds read low 1.01 | locus YOR083W, strain WHI5, active compounds read low 0.965 | locus YOR106W, strain vam3, active compounds read low 0.972 | locus YOR136W, strain idh2, active compounds read low 1 | locus YOR144C, strain elg1, active compounds read low 0.999 | locus YOR184W, strain ser1, active compounds read low 1.03 | locus YOR231W, strain MKK1, active compounds read low 0.956 | locus YOR265W, strain rbl2, active compounds read low 0.989 | locus YOR270C, strain vph1, active compounds read low 0.915 | locus YOR290C, strain snf2, active compounds read low 0.95 | locus YOR316C, strain cot1, active compounds read low 0.995 | locus YPL051W, strain arl3, active compounds read low 0.966 | locus YPL078C, strain atp4, active compounds read low 0.954 | locus YPL106C, strain sse1, active compounds read low 0.982 | locus YPL240C, strain hsp82, active compounds read low 1 | locus YPL256C, strain CLN2, active compounds read low 0.978 | locus YPR119W, strain clb2, active compounds read low 0.988 | locus YPR141C, strain kar3, active compounds read low 0.993 | locus YPR163C, strain tif3, active compounds read low 0.986 | locus YPR167C, strain met16, active compounds read low 0.991 | strain wtn01, active compounds read low 0.991
